Measurements from PubChem BioAssay.
Calls of active or inactive are those of the source. Unless noted, how the calls were made is not given here.

Assays:
[1] = system: Wnt5a (protein binding on small-molecule microarray); test: small molecules binding Wnt5a protein – biophysical, small-molecule microarray, 635/667 nm fluorescence, primary screen (AID 1142); conditions: 635 nm fluorescence, higher = more signal;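 further: fluorescence read at 667 nm with signal to noise per printed feature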
[2] = ATP-based viability of Huh7 replicon cells – cell-based, CellTiter-Glo luminescence, basal, 48 h, cytotoxicity control for HCV replication inhibitor project, primary screen (AID 1143); conditions: higher = more signal, called active from +8 up or from −8 down;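 further: Huh7 hepatoma cells carrying a hepatitis C replication reporter with no stimulus; test concentration not given here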
[3] = Pseudomonas biofilm growth suppression – PAO1 strain, BacTiter-Glo luminescence, LB-PBS, primary screen (AID 1144); conditions: P. aeruginosa PAO1 biofilm, 12 h, higher = more signal
[4] = basal CRE-LacZ reporter activity in PC12 – cell-based, unstimulated, primary screen (AID 1145); conditions: no forskolin, luminescence, 4.5 h, higher = more signal, called active from +8 up or from −8 down
[5] = forskolin-driven CRE-LacZ activity in PC12 – cell-based, CRE-LacZ reporter, forskolin-stimulated, primary screen (AID 1146); conditions: luminescence, 4.5 h, higher = more signal, called active from +8 up or from −8 down;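 further: PC12 cells with 6xCRE LacZ reporter stimulated by forskolin 10 µM; beta-galactosidase reporter signal reflecting CREB driven transcription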
[6] = biological target: Streptavidin (Streptomyces avidinii) (UniProt P22629); test: compounds binding control protein streptavidin – biophysical, small-molecule microarray, 635/667 nm fluorescence, artefact control for SMM compound annotation, primary screen (AID 1147); conditions: higher = more signal;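 further: signal reflects streptavidin binding to arrayed compounds as a control protein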
Streptavidin (Streptomyces avidinii), sequence (P22629 whole entry, looked up): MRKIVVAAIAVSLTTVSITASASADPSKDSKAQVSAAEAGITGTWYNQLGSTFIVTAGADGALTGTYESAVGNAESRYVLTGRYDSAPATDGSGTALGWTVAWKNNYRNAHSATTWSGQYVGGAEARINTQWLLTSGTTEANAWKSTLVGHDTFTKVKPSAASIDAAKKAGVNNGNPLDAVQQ

[7] = probe aInhba binding on compound microarray – biochemical, small-molecule microarray, 635/667 nm fluorescence, primary screen (AID 1148); conditions: higher = more signal;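 further: score merges 667nm spot fluorescence with signal-to-noise for antibody binding to printed compounds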
[8] = biological target: Torsin-1A (Homo sapiens) (UniProt O14656); test: TOR1A wild-type binding on microarray – cell lysate, small-molecule microarray, lysate, 635/667 nm, primary screen (AID 1149); conditions: COS7 hTOR1A-WT lysate, 635 nm fluorescence, higher = more signal
Torsin-1A (Homo sapiens), sequence (O14656 whole entry, looked up): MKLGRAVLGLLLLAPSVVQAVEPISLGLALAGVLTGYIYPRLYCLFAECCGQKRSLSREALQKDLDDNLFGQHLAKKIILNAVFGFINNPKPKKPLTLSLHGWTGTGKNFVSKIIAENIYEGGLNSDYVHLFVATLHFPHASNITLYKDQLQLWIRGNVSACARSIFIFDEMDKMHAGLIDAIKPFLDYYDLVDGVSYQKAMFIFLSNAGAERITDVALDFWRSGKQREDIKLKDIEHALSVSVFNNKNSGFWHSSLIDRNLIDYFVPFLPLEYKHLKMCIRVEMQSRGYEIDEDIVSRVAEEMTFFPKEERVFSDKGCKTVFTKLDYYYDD

[9] = biological target: Torsin-1A (Homo sapiens) (UniProt O14656); test: torsin A mutant lysate binding on microarrays – cell lysate, small-molecule microarray, COS7 lysate, 635/667 nm fluorescence, primary screen (AID 1150); conditions: COS7 hTOR1A mutant lysate, 635 nm fluorescence, higher = more signal;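 further: score pools 667 nm emission and signal to noise measuring lysate protein binding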
[10] = system: Sonic hedgehog protein (Shh); test: Sonic hedgehog microarray binding compounds – biochemical, small-molecule microarray, 635/667 nm fluorescence, primary screen (AID 1151); conditions: 635 nm fluorescence, higher = more signal;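 further: Shh protein binding to compounds spotted on small-molecule microarray slides; score combines spot fluorescence intensity with signal-to-noise across triplicate slides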

| SMILES | composite z-score [1] | z-score [2] | z-score [3] | z-score [4] | z-score [5] | composite z-score [6] | composite z-score [7] | composite z-score [8] | composite z-score [9] | composite z-score [10] |
| --- | --- | --- | --- | --- | --- | --- | --- | --- | --- | --- |
| Cc1ccc(S[C@]2(C(=O)NC3CC3)CC(=O)N(C3Cc4ccccc4C3)[C@@H]2c2ccc(CO)cc2I)cc1 | -0.547 | -2.23 (inactive) | 0.714 (inactive) | 0.919 (inactive) | 2.86 (inactive) | -0.441 | 0.0051 | 0.909 | 0.701 | 0.209 |
| C=C(CCCC)/C(=C/C[C@@H](OC(C)=O)c1ccc(OCCO)cc1)c1cc(C(=O)OC)ccc1OC | -0.0169 | -3.57 (inactive) | 0.412 (inactive) | 5.45 (inactive) | 0.574 (inactive) | 0.313 | -0.176 | 0.929 | 0.687 | 1.04 |
| COc1c(C)cc(-c2cc3c(c(CCc4ccccc4)n2)[Si](C(C)C)(C(C)C)O[C@H]3c2ccccc2)cc1C | -0.169 | -2.84 (inactive) | -0.0716 (inactive) | -0.272 (inactive) | 0.412 (inactive) | -0.0663 | -0.128 | -1.11 | -0.554 | -0.11 |
| COc1cc(Cc2cc3c(c(-c4ccccc4)n2)[Si](C(C)C)(C(C)C)OC3)cc(OC)c1OC | 0.26 | -0.324 (inactive) | -0.546 (inactive) | -0.113 (inactive) | -0.437 (inactive) | 1.89 | 0.161 | -0.226 | -0.141 | 0.143 |
| CC(C)C[C@@H]1NC(=O)[C@H]2C[C@@H](C(=O)O)[C@@H](c3cccc(OCCO)c3)N2C1=O | -0.107 | -0.513 (inactive) | -0.443 (inactive) | 0.561 (inactive) | -0.411 (inactive) | -0.0612 | 0.0228 | 0.994 | 2.17 | 1.42 |
